# Reference: PubChem BioAssay AID1851 (National Center for Advancing Translational Sciences (NCATS), 2009)
# Where “and” joins values, the source holds several entries; their conditions need not be identical. Identical values can stand only once. The whole screen tested about 16,000 compounds, of which about 2,600 (16%) were called active. Not shown: some 20% with an inconclusive outcome. The call rests on the fitted dose curve; in most records, active means well fitted curve in the direction sought with a large enough effect; inconclusive means small, poorly fitted or top-dose-only effect, or effect the other way; inactive means no such curve, though single readings can be large or run the other way. A selection follows. Some compounds were tested as several samples or in several runs, with calls that do not always agree. Square brackets hold non-standard residues; d marks the D form. Peptide text beside a SMILES is read from it. * marks the point of attachment. ξ: configuration not given here. Cbz = O=C(OCc1ccccc1)*; OBn = c1ccc(CO*)cc1; ξP = O=C(O)C1CCCN1
# Target: Cytochrome P450 2D6 (Homo sapiens) (UniProt P10635)
# Sequence (P10635 whole entry, looked up): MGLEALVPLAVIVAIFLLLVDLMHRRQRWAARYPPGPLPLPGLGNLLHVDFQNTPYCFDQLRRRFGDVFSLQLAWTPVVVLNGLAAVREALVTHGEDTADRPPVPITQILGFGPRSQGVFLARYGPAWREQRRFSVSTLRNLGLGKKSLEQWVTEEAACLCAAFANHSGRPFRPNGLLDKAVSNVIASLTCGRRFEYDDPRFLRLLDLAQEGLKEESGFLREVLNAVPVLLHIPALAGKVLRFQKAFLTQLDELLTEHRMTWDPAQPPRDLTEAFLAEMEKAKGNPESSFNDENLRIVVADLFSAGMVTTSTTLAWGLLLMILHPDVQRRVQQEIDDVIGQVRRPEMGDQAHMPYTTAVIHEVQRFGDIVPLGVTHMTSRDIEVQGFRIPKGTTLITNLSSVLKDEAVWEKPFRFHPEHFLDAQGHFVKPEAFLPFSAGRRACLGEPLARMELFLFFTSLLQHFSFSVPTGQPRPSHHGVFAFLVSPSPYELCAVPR
# Assay: Cytochrome panel assay with activity outcomes
# Details: recombinant CYP, pro-luciferin dealkylation, luminescence, p450-cyp2d6; series mostly up to 57.1 µM; activity, negative = inhibition: at the top concentration
# On the % scale 0 is the no-effect control and ±100 the full control effect.
Structure (SMILES),"activity, negative = inhibition",AC50
CC1(C)O[C@H]2[C@@H](O1)[C@@H](On1nnc3ccc(Cl)cc31)O[C@@H]2[C@@H]1COC(C)(C)O1,-7.25% [at 11.4 µM] (inactive),–
COC(=O)[C@@]1(Cc2ccc(OC)cc2)[C@H]2c3cc(C(=O)N4CCCC4)n(CCc4c[nH]c5cc(F)ccc45)c3C[C@H]2CN1C(=O)c1ccccc1,0.678% (inactive),–
NC(N)=NC(N)=Nc1ccc(S(=O)(=O)O)cc1,3.23% [at 11.4 µM] (inactive),–
COc1ccc(CC(=O)Nc2ccc(-c3noc(-c4cccc(OC)c4)n3)cc2)cc1,28.9% (inactive),–
COc1ccc(CCn2c(C)cc(C(=O)CSc3nc(N)cc(=O)[nH]3)c2C)cc1,-25.3% (inactive),–
OC[C@@H]1O[C@H](n2cnc3c(/C=C(\O)c4ccccc4)ncnc32)[C@H](O)[C@@H]1O,3.57% [at 11.4 µM] (inactive),–
Cc1ccc(NC(=O)CCC(=O)c2ccc(F)cc2)cc1Cl,-10.9% (inactive),–
CCN(/C=N/c1sc2c(c1C#N)CCCCC2)CC,-33.3% (inactive),–
Cc1nn(C(C)C(=O)Nc2sc3c(c2C#N)CCCC3)c(C)c1[N+](=O)[O-] (stereo unspecified),1.12% (inactive),–
CCCS(=O)(=O)N1CCCC(C(=O)NCCCOC(C)C)C1 (stereo unspecified),32.2% (inactive),–
Cc1cc(NC(=O)CSc2nc3ccsc3c(=O)n2CCCCC(=O)O)no1,-30.2% (inactive),–
CCOC(=O)c1ccc(N/C=C/C(=O)c2ccc(OC)cc2)cc1,-2.63% (inactive),–
O=C(NCCCc1ccccc1)c1cccs1,-14.8% (inactive),–
COc1ccccc1CNc1ncncc1-c1ccccc1C,–,10 µM (active)
CNCCCC1c2ccccc2C=Cc2ccccc21,–,15.8 µM (active) and 3.98 µM (active)
c1ccc2c(c1)-c1nc3ccccc3cc1[C@H]2N1CCOCC1,-4.83% [at 11.4 µM] (inactive),–
Nc1nc2c(c(=O)[nH]1)N[C@H](CCNc1ccc(C(=O)O)cc1)CN2,1.76% [at 11.4 µM] (inactive),–
O=C(NCCCN1CCc2ccccc2C1)C1CCN(S(=O)(=O)N2CCCC2)CC1,–,7.94 µM (active)
O=c1c2c(-c3cccs3)csc2[nH]c(=S)n1-c1ccccc1,-9.42% (inactive),–
Cc1ncc([N+](=O)[O-])n1CCOC(=O)NC(NCc1ccccc1)C(Cl)(Cl)Cl (stereo unspecified),-19.7% (inactive),–
N=C(N)SCCc1ccc(OCc2ccc([N+](=O)[O-])cc2)cc1,-2.73% (inactive),–
CN=C(N)/N=C(\N)Nc1cc2ccccc2c2ccccc12,–,1.58 µM (active)
c1csc(CNc2nc(-c3ccoc3)nc3ccccc23)c1,–,3.98 µM (active)
COc1ccccc1CNc1ccnc(-c2ccccc2OC)n1,–,1.58 µM (active)
O=c1c(-c2cccc(F)c2)nc2cncnc2n1C1CC1,-4.2% (inactive),–
O=C(Nc1ccc(Cl)cc1)OCCn1nnnc1C(c1ccccc1Cl)N1CCOCC1 (stereo unspecified),–,15.8 µM (active)

Structure (SMILES),"activity, negative = inhibition",AC50
O=c1cc(N2CCOCC2)oc2c(-c3ccccc3)cccc12,–,inactive and 25.1 µM (active)
N[C@H](C(=O)O)c1nn[nH]n1,4.99% (inactive),–
Cc1oc(-c2cccs2)[n+]([O-])c1C,12.3% (inactive),–
CCCCc1ccc(-c2nc(NC(=O)C3C4CCC(O4)C3C(=O)O)sc2C)cc1 (stereo unspecified),-28.7% (inactive),–
O=C(c1ccc(CN2CCc3ccccc3C2)cc1)N1CCc2ccccc2C1,–,2 µM (active)
CN1CCN(c2ncc3ncc(=O)n(-c4ccccc4)c3n2)CC1,-5.52% (inactive),–
O=C(COc1ccc([N+](=O)[O-])cc1)NN=C1CCCC1,-17.7% (inactive),–
Cc1cc2nnc(SCC(=O)N3CCN(c4ccccc4)CC3)n2c(N)n1,3.62% (inactive),–
CCOC(=O)COc1cc(OCC(=O)OCC)c2c(=O)cc(-c3ccccc3)oc2c1,32.3% (inactive),–
C=CCSc1nc2ccccc2n1C(=O)/C=C/c1cc(OC)c(OC)c(OC)c1,-18.1% (inactive),–
O=C(NNC(=O)c1sc2ccccc2c1Cl)Nc1ccc(Cl)cc1,-18.8% (inactive),–
c1c[nH]c(CN2CCOCC2)n1,-10.1% [at 11.4 µM] (inactive),–
Cc1ccc(-c2ccnc(=S)[nH]2)cc1,-14.8% (inactive),–
Cc1ccc(S(=O)(=O)N[C@H]2COC(=O)CC=C[C@@H](C)[C@H]3C=C[C@H](O)[C@@H](COC(=O)CC=C[C@H]2C)O3)cc1,-6.53% [at 11.4 µM] (inactive) and 13.3% [at 11.4 µM] (inactive),–
CCn1c(SCC(=O)c2ccccc2)nnc1-c1cccs1,–,14.1 µM (active)
O=C1N=C(N2CCOCC2)S/C1=C\C=C/c1ccccc1,-13.9% (inactive),–
CCOC(=O)CSc1nc2ccccc2c(=O)n1CC1CCC(C(=O)NCc2ccco2)CC1 (stereo unspecified),-10.7% (inactive),–
COc1ccc(CNc2ncnc3ccc(-c4ccccc4OC)cc23)c(OC)c1,-15.8% (inactive),–
COC(=O)c1nc(NC(=O)c2ccccc2)n[nH]1,-23.8% (inactive),–
COc1ccccc1CNc1nc(-c2ccc3c(c2)OCO3)nc2ccccc12,–,10 µM (active)
COc1ccccc1N/C(=N/S(=O)(=O)c1ccc(C)cc1)c1ccc(Cl)cc1,-25% (inactive),–
Cc1cc([N+](=O)[O-])c(C)c(Br)c1C,-1.18% [at 11.4 µM] (inactive),–
CC(Cc1ccccc1)NC(=O)CSc1nc2nc3c(cc2c(=O)n1-c1ccccc1)COC(C)(C)C3 (stereo unspecified),-28.9% (inactive),–
CCOc1ccc(-c2c(=O)n(OCc3ccccn3)c3ccccc3[n+]2[O-])cc1,-21.6% (inactive),–
COCCn1c(=O)c(-c2cc(F)cc(F)c2)nc2cnc(Oc3cccc(Cl)c3)nc21,-0.734% (inactive),–
Fc1ccc(-c2cn3cc(C(F)(F)F)cc(Cl)c3n2)cc1,-24.8% (inactive),–

Structure (SMILES),"activity, negative = inhibition",AC50
CCc1ccc(NC(=O)CSc2nc3cc(C(=O)OC)ccc3c(=O)n2Cc2ccco2)cc1,2.28% (inactive),–
CCOc1ccccc1Oc1c(C)oc2cc(OC(=O)c3ccco3)ccc2c1=O,-2.7% (inactive),–
Cc1ccc(S(=O)(=O)N[C@H]2COC(=O)C/C=C\[C@@H](C)[C@H](NS(=O)(=O)c3ccc(C)cc3)COC(=O)C/C=C\[C@H]2C)cc1,4.7% [at 11.4 µM] (inactive),–
COc1ccccc1-c1cc(Nc2ccn[nH]2)ncn1,-4.03% (inactive),–
CNc1nc(-c2cccc(NS(C)(=O)=O)c2)nc2ccccc12,-8.43% (inactive),–
COc1cccc(Nc2ncc3nc(-c4cccs4)c(=O)n(CCC#N)c3n2)c1,-4.4% (inactive),–
CCCS(=O)(=O)N1CCCC(C(=O)NCc2cccnc2)C1 (stereo unspecified),-1.8% (inactive),–
CN1CCCC2(CCN(S(=O)(=O)c3ccccc3)CC2)C1,-20.3% (inactive),–
CC(=O)c1ccc(N2CCC(c3cc(-c4ccc(Cl)cc4Cl)n[nH]3)CC2)c([N+](=O)[O-])c1,-14.1% (inactive),–
COc1cc(C(=O)Oc2ccccc2/C=N/NC(=O)c2ccc(C)cc2)cc(OC)c1OC,38% (inactive),–
C=CC(=O)NC(NC(=O)C=C)c1ccc(Br)cc1,11% (inactive),–
CC(C)(C)NS(=O)(=O)c1ccc(NC(=O)C(Sc2ccccc2)c2ccccc2)cc1 (stereo unspecified),–,3.55 µM (active)
Cc1cc(C)n(C(=O)c2cc3c(s2)CCCC3)n1,-10.8% (inactive),–
C=CCSc1nc(Oc2ccccc2)c2sccc2n1,-26.5% (inactive),–
CCOC(=O)c1c(NC(=O)c2c(Br)cnn2C)c(C#N)nn1-c1ccccc1,4.17% (inactive),–
Oc1ccc(Cn2cc[nH]c2=S)cc1,-3.56% (inactive),–
COc1ccc(/C=N/NC(=O)CCCC(=O)NC2CCCCC2)cc1,16.3% (inactive),–
O=C(NCc1ccc(Cl)cc1)c1ccc(Cl)cc1[N+](=O)[O-],-15.3% (inactive),–
c1csc(CNc2ncncc2-c2ccc3c(c2)OCO3)c1,–,10 µM (active)
CC(=O)NNC(=O)CCC(=O)Nc1ccccc1,-4.27% (inactive),–
O=C1c2ccc3c4c(ccc(c24)C(=O)N1c1ccc2ccccc2c1)CC3,-2.14% (inactive),–
N[C@@H](Cc1cnc[nH]1)C(=O)O,2.38% (inactive),–
Cc1nn(C)c(Cl)c1S(=O)(=O)N[C@@H](c1ccccc1)[C@]1(C)C[C@H]1[C@@H](C)C(=O)Nc1ccc2ccccc2c1,6.42% (inactive),–
C=CCn1c(-c2cccn(Cc3ccccc3)c2=O)n[nH]c1=S,4.47% (inactive),–
Cc1ccc(SCCNC(=S)Nc2ccc(C)c(C)c2)cc1,–,4.47 µM (active)
COCCN1CN=C(Nc2nc3ccccc3o2)NC1,12% (inactive),–

Structure (SMILES),"activity, negative = inhibition",AC50
COCCOC(=O)C1=C(C)NC(=O)N(C(C)=O)C1c1ccc(Cl)cc1 (stereo unspecified),1.76% (inactive),–
CS(=O)(=O)Nc1cccc(-c2nc(Nc3ccccc3)c3ccccc3n2)c1,–,10 µM (active)
C=CCOc1ccc(CNC(C)(C)CO)cc1OC,–,1.41 µM (active)
Cc1ccc(C(=O)Nc2ccc3nccnc3c2)cc1,-24.5% (inactive),–
CNC(=S)N1CCN(c2cccc(OC)c2)CC1,-11.4% (inactive),–
COC(=O)C1=C(N)N(c2ccccc2C(F)(F)F)C2=C(C(=O)CCC2)C1c1ccc2c(c1)OCO2 (stereo unspecified),–,28.2 µM (active)
O=C(CNC(=O)OCc1ccccc1)NCC(=O)N1CCCC1C(=O)OCc1ccccc1 (stereo not drawn) (Cbz-Gly-Gly-[ξP]-OBn),-22.2% (inactive),–
Nc1[nH]n2c(=O)c3c(nc2c1N=Nc1ccccc1)CCCC3,-21.7% (inactive),–
O=C(Nc1cccc2[nH]ncc12)c1ccc(F)cc1,-11.5% (inactive),–
CC(C)Oc1ccc(C2CC(=O)NC3=C2C(=O)CCC3)cc1 (stereo unspecified),-8.75% (inactive),–
O=C(NCC1CCCO1)C(c1cccnc1)N(C(=O)Cc1cccs1)c1cccnc1 (stereo unspecified),11.9% (inactive),–
Cc1ccc(C(c2nnnn2CC2CCCO2)N2CCN(C(=O)c3ccco3)CC2)cc1 (stereo unspecified),-15.5% (inactive),–
COc1ccc(-c2cc(C(F)(F)F)nc(N3CCOCC3)n2)cc1OC,-9.69% (inactive),–
COc1ccccc1-c1nnc(SCc2nc3ccccc3s2)n1C,-12.9% (inactive),–
CN(Cc1ccco1)c1ncncc1-c1ccccc1Cl,–,12.6 µM (active)
NC(N)=NNC(=O)C(=O)O,7.44% [at 11.4 µM] (inactive),–
O=C(O)[C@@H]1[C@@H](C(=O)NCc2cccnc2)[C@@H]2C=C[C@@H]1O2,20.9% [at 11.4 µM] (inactive),–
COc1ccc(-n2c(=O)c(-c3ccccc3)nc3cnc(N4CCOCC4)nc32)cc1,-0.0357% (inactive),–
COc1ncc2ncc(=O)n(C)c2n1,-2.66% (inactive),–
O=C(Nc1cccc(F)c1)N1CCCC2(CCN(S(=O)(=O)c3ccccc3)CC2)C1,–,12.6 µM (active)
Cc1cccc(N/C(N)=N/c2nc(C)cc(C)n2)c1,–,2.82 µM (active)
Cc1cccc(C)c1NC(=O)C(NC=O)c1ccccc1Cl (stereo unspecified),-25.5% (inactive),–
Cc1ccccc1C(=O)Nc1ccc(C(=O)NNC(=O)CCCOc2ccc(Cl)cc2Cl)cc1,-9.11% (inactive),–
